# Laboratory results as given in PubChem BioAssay AID743382 (National Center for Advancing Translational Sciences (NCATS), 2014).
# The source made the active and inactive calls. The call rests on the fitted dose curve.
# Test: qHTS for Inhibitors of PI5P4K: BT474 Cell Proliferation Assay for Probe SAR
# Conditions: CellTiter-Glo ATP luminescence, 72 h
# Source text: In addition to finding PI5P, we discovered the type II phosphatidylinositol 5-phosphate 4-kinase (PI5P4K) family (alpha, beta, gamma isoforms) that catalyze the conversion of PI5P to PI(4,5)P2. Alternatively, PI(4,5)P2 can also be synthesized through phosphatidylinositol-4-phosphate (PI4P) by the type I phosphatidylinositol 4-phosphate 5-kinases (PI4P5K). These PI5P4K enzymes therefore represent one way by which cells can regulate endogenous PI5P levels and play important roles in insulin signaling and in stress responses. […] A qHTS PI5P4K-alpha ADP-Glo assay was developed to identify specific modulators of human PI5P4K, phosphatidylinositol-5-phosphate 4-kinase (Type II PIPK). […]
# BT474 cells were cultured in DMEM with 10% FBS and plated in 1536-well white solid-bottom tissue-culture treated plates at a density of 500 cells per 5 microL well. […] After 72 hours of incubation at 37 degrees C 5% CO2 the level of ATo was measured using the Cell Titer Glo luciferase-coupled ATP detection system from Promega. This assays monitors cells by quantitating the amount of ATP present by luciferase, which in the presence of ATP converts pro-luciferin into the luminescent luciferin product. A compound that inhibits cell proliferation would result in a decrease in luminescence. […] The luminescence was read on a Viewlux (Perkin Elmer) plate reader.
row,SMILES,Potency
1,O=C1Nc2ccc(C(=O)c3ccco3)cc2/C1=C/c1cc(Cl)c(O)c(Cl)c1,10.5 µM (active)
